The whole screen tested about 69,000 compounds, of which about 8,600 (12%) showed an effect of 50% or more. The sample as a whole holds a higher share of strong results than the screen did.

The test relates to Plasmodium berghei. Kind of test: Screen against P. berghei liver stage (PbLuc), transformed with Luciferase, at 10uM. It is filed as functional, HepG2. The note with it: tested at 10 uM.
For `Cc1ccc(C)c(C(=O)N2CCN(C(=O)Cc3ccccn3)CC2)c1`, the INHIBITION came to 29.7%.

`Cc1nc(C2CCCN2CCC(=O)N2CCc3ccccc32)no1` (stereo unspecified): the INHIBITION was 5.03%. The figure for `COc1ccc(NC(=O)C2CC2)cc1OCc1cccnc1` is 34.1%.

On to `CC(C)=CCN1CCN(C(=O)C2CCS(=O)(=O)C2)CC1` (stereo unspecified), for which the INHIBITION is 8.4%. With `O=C(CC1CCCC1)N1CCCC1c1ccc(CN2CCOCC2)cn1` (stereo unspecified), the INHIBITION is recorded as 30.25%. The figure for `CC(C)C(O)CNC(=O)CCCc1ccccn1` (stereo unspecified) is 15.5%; for `Cc1sc(Br)cc1S(=O)(=O)NCCCN` it is 8.08%. The figure for `CCN1CC2(CC1=O)CN(Cc1ccco1)CCN(C(=O)N(C)C)C2` (stereo unspecified) is 5.14%.

Consider `Nc1nnc(SCC(=O)NCC(O)c2ccccc2)s1` (stereo unspecified), for which the INHIBITION came to -17.2%. The figure for `Cc1cnn(C2(C(=O)O)CCN(Cc3oc4ccccc4c3C)CC2)c1` is -0.613%; for `CC(C)CNC(=O)c1cc(C2CC2)nc2c1c(C1CCCN1)nn2C` (stereo unspecified) it is 30%; for `O=C1CC(NS(=O)(=O)c2ccc(Br)cc2)CN1` (stereo unspecified) it is 53.7%. The figure for `Cc1cccc(C)c1OCC(O)CNCc1c(C)nn(C)c1N(C)C` (stereo unspecified) is 19.4%.

In the case of `CN(C)Cc1noc2c1CN(Cc1ccc[nH]1)CC2`, the INHIBITION is given as 73.2%.

Turning to `O=C(c1ccc(F)cc1)N1C[C@@H]2COC[C@]2(COc2cccnc2)C1`, the INHIBITION is 55.7%. The figure for `Nc1nc2c(c(NCC(c3cccnc3)N3CCOCC3)n1)CCNC2` (stereo unspecified) is 23.1%. The figure for `CCN1CCOCC12CCN(c1ccc(C#N)cc1)CC2` is 2.4%. `Cc1cc(C)n(C2CN(c3ncnc4c3CCNCC4)C2)n1`: the INHIBITION is 40.5%. The figure for `CCNC(=O)CN1CCN(Cc2nc3c(F)cccc3n2CC)CC1` is 30.85%.

`O=C(Cc1ccccn1)N1CCCC(c2nccn2CC2CCC2)C1` (stereo unspecified): the INHIBITION is 10.7%. On to `Cc1nc(COC[C@@H]2CC[C@H]3[C@H](CCN3c3ccccn3)O2)cs1`, for which the INHIBITION is -106%. The figure for `CN(Cc1ccncc1)C(CO)c1cccc(F)c1` (stereo unspecified) is 68.5%; for `CCOc1ncccc1NC(=O)c1ccc(C(C)=O)s1` it is 7.24%. For `O=C(Nc1ccc(N2CCCC2)nc1)N1CCc2ccccc2C1`, the INHIBITION stood at 63.5%.

On to `O=C(NCCCC(=O)N1CCN(CC2CC2)c2ccccc21)C1CC1`, for which the INHIBITION is recorded as 22.8%. The figure for `Cc1nc(C)n(C2CCCN(C(=O)c3c[nH]c(C(C)C)n3)C2)n1` (stereo unspecified) is 40.9%; for `CCN(C(=O)CN1CCCC1Cc1ccccc1)c1ccccc1` (stereo unspecified) it is 75.7%; for `CC(=O)N1CCCC2(CCC(=O)N2Cc2cccnc2)C1` (stereo unspecified) it is 6.27%. The figure for `Cc1nc(C)n(CC2CCCN2CC(=O)Nc2c(C)n[nH]c2C)n1` (stereo unspecified) is 29.305%; for `CCN1C(=O)CC(c2ccccc2)C12CCN(CC1CCOCC1)CC2` (stereo unspecified) it is 43.2%. The figure for `CN1C(=O)CO[C@H]2CN(C(=O)c3ccc4c(c3)CCCC4)C[C@@H]21` is -3%.
